Shiga inhibitor – Shiga toxin inhibition | AID 2315 | inhibition, % at 38.7 µM | Vero cells, Shiga toxin protein synthesis inhibition reporter | 290,000 compounds, 9.2% hits; in the data active = inhibition mostly above about 28%, no sharp cut-off; inactive = mostly below about 43%; note: 0% is about no effect
FBPA Giardia inh – blocks Giardia fructose-bisphosphate aldolase activity | AID 2451 | A8B2U2 | purified Giardia FBPA | Potency, µM (highest dose often 59.6 µM), for the others: top-dose activity, negative = inhibition, usual class: inhibitors | 290,000 compounds, 0.71% hits; note: potency is the fitted concentration of half-maximal effect; % is set by controls: 0 for no effect and ±100 for the full control effect; nearly all actives have a fitted effect of over 55% in size
Target sequence (A8B2U2 whole entry, looked up): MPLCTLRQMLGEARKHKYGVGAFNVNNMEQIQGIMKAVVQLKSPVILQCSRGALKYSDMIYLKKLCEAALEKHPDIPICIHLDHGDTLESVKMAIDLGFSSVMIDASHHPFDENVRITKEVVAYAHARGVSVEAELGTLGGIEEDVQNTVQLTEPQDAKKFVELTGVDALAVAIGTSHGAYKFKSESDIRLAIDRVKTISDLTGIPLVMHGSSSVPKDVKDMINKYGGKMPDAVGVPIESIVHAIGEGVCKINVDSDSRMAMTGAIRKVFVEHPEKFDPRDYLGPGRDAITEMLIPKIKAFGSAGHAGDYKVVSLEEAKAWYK
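Giardia FBPA (40 nM reagent) was preincubated 10 min at RT with compound (up to 57.5 uM final), then substrate plus GAPDH/TPI/NAD/arsenate coupling system with diaphorase/resazurin was added; resorufin fluorescence (525/598 nm) was read after 20 min.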
Cycloheximide cs – counter-screen for Shiga toxin inhibitors: cycloheximide protein synthesis inhibition | cell reporter, cycloheximide protein synthesis inhibition counterscreen | max response, % | 300,000 compounds, 12% hits; in the data active = max response mostly above about 13%, no sharp cut-off; inactive = mostly below about 14%; note: read at 38.3 µM for the half of the compounds with a filed dose; 0% is about no effect
LmPK inhibitor – blocks Leishmania mexicana pyruvate kinase activity; Q27686; Potency, µM (top dose mostly 57.5 µM), inactives show at the top dose activity change, negative = inhibition, actives largely listed as inhibitors; purified LmPK, Kinase-Glo ATP luminescence, 1 h; 290,000 compounds, 0.37% hits; note: potency is the fitted concentration of half-maximal effect; % is set by controls: 0 for no effect and ±100 for the full control effect
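qHTS format; LmPK 0.1 nM; substrates PEP 0.5 mM and ADP 0.1 mM. One-hour room-temperature incubation, then coupled luciferase luminescence; 0.5 nM enzyme wells mark activation.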
Tb PYK inh – blocks Trypanosoma brucei pyruvate kinase | AID 624173 | TbPYK enzyme, Kinase-Glo Plus ATP luminescence, 45 min | 410,000 compounds, 0.12% hits | Q57TT1 | Potency, µM (top dose mostly 76.8 µM), without a hit: at the top dose activity, negative = inhibition, actives largely listed as inhibitors; note: potency is the fitted concentration of half-maximal effect; % is set by controls: 0 for no effect and ±100 for the full control effect; nearly all actives have a fitted effect of over 50% in size
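In this concentration-response screen, enzyme-free wells defined baseline while DMSO plates tracked drift. Each reaction combined TbPYK, substrate, compound and 130 uM ADP for 45 min at room temperature. Kinase-Glo Plus luminescence gave the signal.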
Sm TGR inh – inhibitors of Schistosoma mansoni thioredoxin glutathione reductase; purified TGR, DTNB reduction, TNB absorbance 405 nm; 360,000 compounds, 3% hits; Potency, µM (highest dose often 114 µM), without a hit: at the highest dose activity change, negative = inhibition, most hits filed as inhibitors; Q962Y6; note: potency is the fitted concentration of half-maximal effect; % is set by controls: 0 for no effect and ±100 for the full control effect; nearly all actives have a fitted effect of over 60% in size
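TGR 20 nM + NADPH 100 uM (dispensed conc.), cpd preinc 15 min RT; start with NADPH (500 uM addition) then DTNB (15 mM addition). Kinetic TNB absorbance, 405 nm filter. Four-parameter Hill fit across titration.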
Starred values were filed as active, the others as inactive; i = inactive; ? = inconclusive; . = no result shown; [ ] = another dose, or the depositor's remark. Only a selection was taken, and hits are over-represented in it overall. Unless noted, calls come from the whole dose curve; as a rule, active = well fitted curve in the direction sought with a large enough effect; inconclusive = small, poorly fitted or top-dose-only effect, or another doubt; inactive = no such curve, though single readings can be large; an effect the other way counts as inactive or inconclusive.

SMILES	Shiga inhibitor	FBPA Giardia inh	Cycloheximide cs	LmPK inhibitor	Tb PYK inh	Sm TGR inh
CN(c1cccc(NC(=O)Nc2cccc(Cl)c2)c1)S(C)(=O)=O	94.0*	-3.3%	36.6*	2.2%	-23.4%	-7.9%
COc1ccc(-c2csc(NC(=O)COC(=O)c3ccco3)n2)cc1	42.7*	-12.3%	49.5*	1.6%	-1.6%	?
CC(C)(C)NC(=O)COc1ccc2oc3c(c2c1)CCCC3	60.3	2.6%	17.6*	-0.1%	6.7%	5.3%
CCOc1ccc(CCNC(=O)C2CCN(C(=O)c3cc4sccc4n3CC)CC2)cc1OCC	.	.	.	.	-6.8%	18.5%
CC(=O)Cc1nsc(NC(=O)c2ccccc2)n1	69.2	-0.5%	10.9	-10.9%	-8.6%	?
COCCNC(=O)C(=O)NCC(c1cccnc1)N1CCN(c2ccccc2OC)CC1 (stereo not drawn)	.	.	.	.	-4.5%	9.4%
Cc1[nH]c(=O)[nH]c(=O)c1C1N2CC3(C(C)C)CN1CC(C(C)C)(C2)C3=O (stereo not drawn)	.	.	.	.	-12.0%	-0.2%
COc1ccc(C(=O)Nc2cccnc2)cc1OC	22.6	-5.5%	13.1*	-11.2%	3.8%	?
C=C(C)CSc1nc(N)c2c(C)c(C)sc2n1	47.7	7.2%	18.9*	1.0%	2.5%	7.2%
Fc1ccc(CSc2nnc(-c3ccco3)o2)cc1	58.8*	0.1%	45.8*	-10.5%	-0.1%	2.4%
CSc1ncccc1C(=O)Nc1cc(C)ccn1	18.2	.	10.8*	-15.7%	0.7%	4.2%
COc1cc2c(cc1NCc1ccc3c(c1)OCO3)oc1ccccc12	68.2*	-1.3%	37.2*	5.2%	0.7%	-9.0%
COc1ccc(C(=O)NC(=O)Nc2cc(C)ccn2)cc1	76.8*	-0.4%	34.2*	?	-10.8%	-1.7%
Cc1ccc(C(=O)[C@H](C)CN2CCCCC2)cc1	.	.	.	.	0.1%	.
CC(C)(C)C(=O)N1CCN(c2nc3ccc(Cl)cc3s2)CC1	80.5*	13.0%	18.5*	-0.8%	-3.1%	5.8%
COc1ccc2c(c1)C(c1ccccc1OC)CC(=O)O2 (stereo not drawn)	i	1.9%[89.2 µM]	-0.9	.	.	.
O=C(CSCc1ccccc1)N=Nc1c(O)[nH]c2ccccc12	10.6	-11.4%	27.4*	-1.0%	-2.7%	3.4%
CC(=O)N1CCN(c2nc3ccc(Br)cc3s2)CC1	53.1*	8.5%	26.6*	11.2%	-0.2%	0.7%
CCOCCN1CCN(C2c3ccccc3CSc3ccccc32)CC1 (stereo not drawn)	.	.	.	.	26.6%	.
Cc1cc(C)cc(NS(=O)(=O)c2ccc3c(c2)OCC(C(=O)N2CCCC2)O3)c1 (stereo not drawn)	.	.	.	.	0.7%	-2.9%
Cc1cc(C)n(-c2nc(SCC(=O)O)c3c4c(sc3n2)CCCC4)n1	10.7	3.6%	4.6	4.6%	.	-6.1%
CC(=O)Cc1nsc(NC(=O)c2ccc(COc3ccccc3Cl)o2)n1	-10.1	13.4%	-3.3	-2.4%	1.8%	-23.0%
Cc1ccc(NC(=O)c2ccco2)c([N+](=O)[O-])c1	107.4*	-2.1%	40.6*	0.8%	-5.6%	-4.0%
O=C1c2ccccc2C(=O)N1CSc1nnc(Nc2ccccc2F)s1	30.0	0.4%	21.9*	2.3%	-16.9%	3.7%
COc1ccc(NC(=O)O/N=C/c2ccncc2)cc1	43.3*	11.8%	15.3	-0.5%	-1.3%	-32.1%
SMILES	Shiga inhibitor	FBPA Giardia inh	Cycloheximide cs	LmPK inhibitor	Tb PYK inh	Sm TGR inh
CN1CCN(C(CNC(=O)C(=O)Nc2ccc(Cl)cc2)c2cccnc2)CC1 (stereo not drawn)	.	.	.	.	5.0%	-1.8%
COc1ccc(-c2noc(-c3ccc(NCc4ccco4)c([N+](=O)[O-])c3)n2)cc1	.	.	.	.	-5.4%	-4.1%
O=C(O)CC/C(=C\c1ccc2c(c1)OCO2)c1nc2ccccc2s1	30.6	-7.3%	33.6*	-0.3%	4.5%	-12.2%
COc1ccc(C(=O)Nc2cnc(NC(=O)c3cccs3)cc2C)cc1	60.1	-11.9%	46.3*	-5.9%	1.3%	-3.7%
N#CCC(=N)N1CCN(c2cccc(Cl)c2)CC1	18.1	-0.8%	1.3	2.4%	-3.5%	11.4%
CC1(C)CC(=O)c2c(nn(-c3ccccc3)c2-c2ccncc2)C1	-7.4	3.6%	-3.6	-0.5%	7.4%	2.3%
CCOc1ccc(C(=O)Nc2cccc(C(=O)O)c2C)cc1Cl	65.7*	28.8%	31.5*	-9.8%	-12.7%	-3.1%
Cn1c(SCC#N)nnc1-c1cnccn1	-3.8	1.5%	-0.9	-4.7%	-0.4%	-3.2%
COc1ccc(Cn2c(C3CC3)nc3ccc(NC(C)=O)cc3c2=O)cc1	121.1*	-10.9%	56.5*	-22.0%	-9.2%	-4.7%
CCOc1ccc(-c2nc(CSCC(=O)N3CCN(C(=O)c4ccco4)CC3)c(C)o2)cc1	93.9*	-8.8%	24.9*	12.4%	0.0%	89.1µM*
CCc1ccc(NC(=O)Cn2c(=O)n(-c3ccc(OC)cc3)c(=O)c3ccc(C(=O)NCc4ccc(C)cc4)cc32)cc1	.	.	.	.	-1.3%	1.5%
O=C1C2C3C=CC(C3=C(c3ccccc3)c3ccccc3)C2C(=O)N1Cc1ccccc1 (stereo not drawn)	14.0	-2.2%	10.0	9.6%	-9.8%	7.94µM*
COc1ccc(CCN2C(=O)c3[nH]nc(-c4ccccc4O)c3C2c2ccc(OC)c(OC)c2)cc1 (stereo not drawn)	.	.	.	.	-8.3%	4.7%
C/C=C/c1ccc(OCC(=O)N2CCc3cc(OC)c(OC)cc3C2)c(OC)c1	-5.4	-2.8%	-4.6	6.5%	-10.5%	?
Cc1ccc(NC(=O)Nc2nc(-c3ccc(C)s3)cs2)cc1	-3.6	0.6%	23.1	-0.8%	-0.5%	2.3%
Cc1ccc(NS(=O)(=O)c2c(C)nc3sccn3c2=O)c(Cl)c1	.	.	.	.	3.4%	2.5%
O=C(O/N=C/c1ccc2c(c1)OCO2)c1ccccc1Cl	131.9*	-8.9%	54.8*	?	.	-1.5%
Cc1ccc(-c2nn3c(C)nnc3c3ccccc23)cc1S(=O)(=O)NCC(C)O (stereo not drawn)	.	.	.	.	7.2%	2.3%
Cc1n[nH]c(=O)nc1N/N=C/c1ccco1	28.3*	?	11.1	?	-14.6%	-32.2%
COc1cccc(C(=O)C2CCCN(C(=O)c3ccccc3Cl)C2)c1 (stereo not drawn)	12.7	11.3%	15.2	2.7%	-0.1%	1.7%
NC(N)=NN=Cc1ccnc2ccccc12	.	.	.	.	0.8%	.
Cc1cc2nc(-c3ccc[nH]c3=O)n(Cc3cccc(F)c3)c2cc1C	56.0	9.1%	7.0	11.8%	-0.7%	-7.7%
Cc1ccc([N+](=O)[O-])cc1S(=O)(=O)Nc1ccc(C(=O)N2CCN(C(=O)c3ccco3)CC2)cc1	.	.	.	.	3.0%	-4.9%
CCc1c(C(=O)OCc2ccccc2)[nH]c(C)c1C	67.4*	-16.4%	43.3*	1.5%	2.1%	0.7%
